# Legend:
# [1] = system: HUNK
# [2] = system: ICK
# [3] = system: IGF1R
# [4] = system: T1, IKK-beta
# T1 construct: gene IKBKB
# [5] = system: T2, IKK-epsilon
# T2 construct: gene IKBKE
# [6] = system: JAK1(JH1domain-catalytic)
# [7] = system: JAK3(JH1domain-catalytic)
# [8] = system: JAK1(JH2domain-pseudokinase)
# [9] = system: T3, JNK1
# T3 construct: gene MAPK8
# 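Also: kd values determined as follow-up on hits from a single-replicate KINOMEscan panel screen.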
smiles,measurement,setting,value
COC(=O)c1cccc(NC(=O)NCCNc2ccnc(Nc3ccc(F)cc3)n2)c1 [GSK1379883],Kd,[1],> 10000 nM
O=C(Nc1ccccc1F)NC1CCN(c2ccnc(Nc3ccc(F)cc3)n2)C1 (stereo not drawn) [GSK1379722],Kd,[2],> 10000 nM
same,Kd,[3],> 10000 nM
Nc1nc(-c2ccc3c(N)n[nH]c3c2)cc(N2CCC[C@@H](C(=O)Nc3ccccc3)C2)n1.O=C(O)C(F)(F)F.O=C(O)C(F)(F)F [GSK2288359],Kd,[3],> 10000 nM
Cl.Cl.c1ccc(-c2cc3ccncc3cc2OC2CCNCC2)cc1 [GSK1122999],Kd,[4],24 nM
CCc1nc(-c2cccc(C)c2)c(-c2ccnc(NC(=O)c3ccccc3)c2)s1,Kd,[5],> 10000 nM
C[C@@H]1CCN(C(=O)CO)C[C@@H]1N(C)c1ncnc2[nH]ccc12,Kd,[6],120 nM
same,Kd,[7],3.6 nM
CC(C)(C)c1ccc(-n2cnc3c(N)ncnc32)cc1 [SKF-97263],Kd,[8],250 nM
CC(=O)Nc1n[nH]c2ncc(-c3ccccc3)cc12 [SB-548492],Kd,[8],380 nM
CN1c2ccc(-c3ccc(C(=O)NCCO)cc3)cc2-c2[nH]ncc2S1(=O)=O,Kd,[7],6800 nM
COC(=O)c1c(-c2ccccc2)c2cc(Cl)ccc2c(=O)n1Cc1ccc(S(C)(=O)=O)cc1,Kd,[9],61 nM

# Source: article PMC5540273 (PLoS ONE, 2017)
